Compound activity (PubChem)
Sampled rows, rich in hits. Any-hit rate of the full collection: about 11%.
Gal4-VP16 FLuc = Gal4-VP16 reporter inhibition counter-screen. Drosophila S2 Gal4-VP16 UAS-luciferase, luminescence, 20 h. Potency, µM (doses to about 53.6 µM), hits mostly inhibitors. hit rate 3.5% among 310,000. AID 2546;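 further: Gal4-VP16 expression switched on by copper sulfate through the metallothionein promoter; nearly all actives have a fitted effect of over 50% in size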
RORgamma inh = inhibitors of mouse ROR gamma transcriptional activity; Potency, µM (highest dose often 53.6 µM), hits mostly inhibitors; P51450; Drosophila S2 Gal4-RORgamma UAS-luciferase reporter, 20 h; hit rate 5.4% among 310,000; further: nearly all actives have a fitted effect of over 60% in size
Target sequence (P51450 whole entry, looked up, the tested form may be a part): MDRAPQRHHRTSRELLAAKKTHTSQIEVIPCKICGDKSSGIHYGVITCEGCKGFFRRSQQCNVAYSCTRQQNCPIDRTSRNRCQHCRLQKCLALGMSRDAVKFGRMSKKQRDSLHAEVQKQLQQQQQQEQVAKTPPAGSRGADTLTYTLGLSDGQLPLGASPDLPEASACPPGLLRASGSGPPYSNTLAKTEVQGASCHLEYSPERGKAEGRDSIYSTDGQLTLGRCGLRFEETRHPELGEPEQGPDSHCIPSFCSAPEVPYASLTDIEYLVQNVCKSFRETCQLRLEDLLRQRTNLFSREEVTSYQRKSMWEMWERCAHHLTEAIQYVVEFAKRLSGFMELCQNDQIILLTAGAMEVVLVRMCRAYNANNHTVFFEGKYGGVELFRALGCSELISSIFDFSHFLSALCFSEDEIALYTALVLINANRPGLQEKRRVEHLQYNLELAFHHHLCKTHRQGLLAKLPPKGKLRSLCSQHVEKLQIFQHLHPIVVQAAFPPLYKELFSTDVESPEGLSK
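In this cell-based reporter format, copper sulfate (700 uM final) drives Gal4–ROR gamma fusion expression from a metallothionein promoter in Drosophila Schneider cells; compounds preincubated 1 hr, reporter read after 20 hr at ambient temperature.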
SW480 rereplic = DNA re-replication induction in SW480 cells. hit rate 1.8% among 340,000. SW480 DNA re-replication, Hoechst DNA content imaging, 48 h. Potency, µM (top dose mostly 46.1 µM), most hits filed as activators; further: nearly all actives have a fitted effect of over 55% in size
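Compounds, transferred as 23 nL by pin tool, were incubated with cells for 48 hr; DNA content per nucleus was then quantified by Hoechst staining and fluorescence plate imaging.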
MCF10A rereplic = induces DNA re-replication in MCF 10a normal breast cells; MCF 10A DNA re-replication, Hoechst nuclear intensity, 48 h; Potency, µM (top dose mostly 46.1 µM), most hits filed as activators; hit rate 2.9% among 350,000; AID 624296; further: nearly all actives have a fitted effect of over 50% in size
IL-1B inflam inh = blocks inflammasome-driven IL-1 beta release. THP-1 LPS/ATP IL-1B secretion, AlphaLISA, 16 h; hits give low values. activity change, % at 57.5 µM. hit rate 4.7% among 360,000; in the data active means activity change below about -50%; inconclusive means mostly about -30% to -49%
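Secreted IL-1B measured by AlphaLISA bead assay after 16 h compound exposure of THP-1 cells; compounds (final up to 57.5 uM) added 1 h before LPS (250 ng/mL) and ATP (1.25 mM) stimulation; lower signal means less secretion.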
Of the large screens only hits and unclear results are named; the others gave an inactive call. Unless noted, the call rests on the fitted dose curve; in most records, active means well fitted curve in the direction sought with a large enough effect; inconclusive means small, poorly fitted or top-dose-only effect, or another doubt; inactive means no such curve, though single readings can be large; an effect the other way counts as inactive or inconclusive.

O=C1CC(c2ccc(F)cc2)CC2=C1C(c1ccc([N+](=O)[O-])o1)Nc1ccccc1N2 (stereo unspecified)	RORgamma inh inconclusive, SW480 rereplic inconclusive, IL-1B inflam inh -74.0
CN(C)S(=O)(=O)c1cccc(NC(=O)c2ccc(COc3ccccc3)cc2)c1	Gal4-VP16 FLuc 6.3µM, MCF10A rereplic inconclusive, IL-1B inflam inh -73
Cc1nnc(SC(C)C(=O)Nc2ncc(Cl)cc2Cl)n1Cc1ccccc1 (stereo unspecified)	Gal4-VP16 FLuc 28.2µM, RORgamma inh inconclusive
S=c1nc2[nH]c3ccccc3c2n[nH]1	none (no result: Gal4-VP16 FLuc, RORgamma inh)
O=C(CSCc1nc2ccccc2[nH]1)Nc1ccc2ccccc2c1	none
CN(Cc1cc(Cl)cc(Cl)c1)CC(C(=O)c1ccccc1)c1ccccc1 (stereo unspecified)	SW480 rereplic 13µM, MCF10A rereplic 16.4µM, IL-1B inflam inh -78.9 (no result: Gal4-VP16 FLuc, RORgamma inh)
CCOC(=O)C1=C(Cc2ccc(C)cc2)C(=O)c2ccccc2C1=O	Gal4-VP16 FLuc inconclusive, RORgamma inh 11µM (no result: SW480 rereplic, MCF10A rereplic, IL-1B inflam inh)
CCCCn1nnnc1C1(C)CCC(=O)N1CC1CCCCC1 (stereo unspecified)	none (no result: Gal4-VP16 FLuc, RORgamma inh, SW480 rereplic, MCF10A rereplic)
COC(=O)C(NC(=O)c1ccccc1)c1ccccc1 (stereo unspecified)	none
Cc1ccc(S(=O)(=O)NCC(C)n2cncn2)cc1C (stereo unspecified)	none
Cc1ccc(C(=O)c2cc(C)sc2NC(=O)CN2CCN(C(=O)c3ccco3)CC2)cc1	Gal4-VP16 FLuc inconclusive, SW480 rereplic inconclusive, IL-1B inflam inh -69
O=C(Cn1cnc2scc(-c3ccccc3)c2c1=O)NCc1ccco1	none
NC(=S)N/N=C/c1ccccc1OCCSc1ccc(Cl)cc1	Gal4-VP16 FLuc 28µM, RORgamma inh inconclusive, SW480 rereplic inconclusive, MCF10A rereplic 21µM, IL-1B inflam inh inconclusive
CCNc1nc(NCC)nc(N/N=C/c2ccc([N+](=O)[O-])o2)n1	RORgamma inh inconclusive, SW480 rereplic inconclusive
CC(=O)Nc1sc(C)c(C)c1C(=O)OCCOc1ccccc1	RORgamma inh inconclusive
Cc1ccc(-c2nc(N)sc2-c2ccc(C)cc2)cc1	Gal4-VP16 FLuc inconclusive, RORgamma inh inconclusive, MCF10A rereplic 23.1µM
CCOC(=O)c1ccc(COC(=O)CNS(=O)(=O)c2ccccc2)cc1	none
O=C(NCCN1CCC(n2c(=O)[nH]c3ccccc32)CC1)c1ccc(Cl)cc1Cl	none (no result: Gal4-VP16 FLuc, RORgamma inh, SW480 rereplic, MCF10A rereplic)
COc1cc(CCC(=O)Nc2c(C(=O)N3CCN(c4ccccc4)CC3)oc3ccccc23)on1	IL-1B inflam inh -61.4
CCc1ccc(C2=NNC(=Nc3cccc(S(=O)(=O)N(C)C)c3)SC2)cc1	RORgamma inh inconclusive, SW480 rereplic 20.6µM, MCF10A rereplic inconclusive, IL-1B inflam inh -69.8
Cc1cccc(N=C2NN=C(c3ccc4c(c3)OCCO4)CS2)c1	Gal4-VP16 FLuc inconclusive, RORgamma inh 7.94µM, SW480 rereplic inconclusive, MCF10A rereplic inconclusive
Oc1ccc(NC(=S)N=Nc2c(O)[nH]c3ccccc23)cc1	RORgamma inh inconclusive, IL-1B inflam inh -65.8
Cc1ncsc1CCOC(=O)c1ccc(N2CCOCC2)c([N+](=O)[O-])c1	Gal4-VP16 FLuc 4µM, RORgamma inh inconclusive
CCC(Sc1nc2ccsc2c(=O)n1-c1ccc(Cl)c(C)c1)C(=O)NCc1ccco1 (stereo unspecified)	RORgamma inh inconclusive, MCF10A rereplic inconclusive, IL-1B inflam inh -71
Cc1nn(-c2ccccc2)cc1/C=N/NC(=O)c1cccs1	Gal4-VP16 FLuc inconclusive, RORgamma inh inconclusive, MCF10A rereplic inconclusive
CCOC(=O)C1CCN(C(=O)c2cc3cc(Br)ccc3oc2=O)CC1	none
Nc1c(C(=O)Nc2ccccc2)c2nc3ccccc3nc2n1CCCN1CCOCC1	Gal4-VP16 FLuc inconclusive, RORgamma inh 11µM, SW480 rereplic 18µM, MCF10A rereplic 10µM, IL-1B inflam inh -78
Cc1ccc(NC(=O)CNC(=O)CC23CC4CC(CC(C4)C2)C3)c(O)c1	MCF10A rereplic inconclusive, IL-1B inflam inh -52 (no result: Gal4-VP16 FLuc, RORgamma inh)
Oc1ccc(/C=N/Nc2ccnc3cc(Cl)ccc23)c(O)c1	SW480 rereplic inconclusive, MCF10A rereplic inconclusive, IL-1B inflam inh inconclusive
COC(CNC(=O)c1ccc2c3c(onc13)-c1ccccc1C2=O)OC	Gal4-VP16 FLuc inconclusive, RORgamma inh inconclusive, SW480 rereplic inconclusive, MCF10A rereplic inconclusive, IL-1B inflam inh -96.8
COc1ccc2[nH]c(=O)c(CN(C3CCCCC3)C(c3nnnn3Cc3ccco3)C(C)C)cc2c1 (stereo unspecified)	MCF10A rereplic inconclusive, IL-1B inflam inh -93
O=C(Nc1ccc(Oc2ccccc2)cc1)c1csc(COCCO)n1	none (no result: Gal4-VP16 FLuc, RORgamma inh, SW480 rereplic, MCF10A rereplic)
CN1C[C@@H]2[C@@H]3C(=O)N(Cc4ccccc4)C(=O)[C@@H]3[C@](Cc3ccccc3)(C1=O)N2C(=O)c1ccc(C(C)(C)C)cc1	IL-1B inflam inh -89 (no result: Gal4-VP16 FLuc, RORgamma inh)
O=C(c1ccco1)N1c2ccccc2Sc2ccccc21	IL-1B inflam inh -50
Cc1nc(N)sc1N=Nc1ccccc1C(F)(F)F	RORgamma inh inconclusive, IL-1B inflam inh -71
S=C(Nc1ccc(Cl)cc1)NC1CC2CCC(C1)N2Cc1ccccc1 (stereo unspecified)	Gal4-VP16 FLuc inconclusive, RORgamma inh 4µM, MCF10A rereplic inconclusive, IL-1B inflam inh -98
CCOc1ccc(-c2n[nH]c(=S)n2Cc2ccccc2)cc1	Gal4-VP16 FLuc 5.62µM, RORgamma inh 6.31µM
O=C(CCC(=O)N1CCN(S(=O)(=O)c2ccc3ccccc3c2)CC1)NCC(F)(F)F	none
CC1(C)CC(=O)C(C(c2ccc(F)cc2)C2C(=O)CC(C)(C)CC2=O)C(=O)C1	none
Cc1c2cnccc2c(C)c2c1oc1ccccc12	SW480 rereplic inconclusive, MCF10A rereplic inconclusive, IL-1B inflam inh -73 (no result: Gal4-VP16 FLuc, RORgamma inh)
COc1ccccc1OCC(=O)N1CCCC(Nc2ccc(F)c(F)c2)C1 (stereo unspecified)	none
CCCC(C)(C)C(=O)Nc1ccc(Cl)cc1	none (no result: SW480 rereplic, MCF10A rereplic, IL-1B inflam inh)
COC(=O)N1CCC[C@@]2(CCN(C(=O)Nc3cccc(C#N)c3)C2)C1	none (no result: SW480 rereplic, MCF10A rereplic, IL-1B inflam inh)
O=C(NCCN1CCN(c2ccccc2)CC1)c1ccc2c(c1)[nH]c(=S)n1c3ccccc3nc21	MCF10A rereplic inconclusive
Nc1nccc(NCCSCc2ccccc2)n1	MCF10A rereplic inconclusive, IL-1B inflam inh -64 (no result: Gal4-VP16 FLuc, RORgamma inh)
Nc1ncnc2c1ncn2[C@@H]1O[C@H](CNC(=O)[C@@H]2CCCN2S(=O)(=O)c2ccc(F)cc2)[C@@H](O)[C@H]1O	none (no result: Gal4-VP16 FLuc, RORgamma inh)
Cc1ccc(SCc2cn3cccnc3n2)cc1	none
COc1cccc(NC(=O)c2nc(S(C)(=O)=O)ncc2Cl)c1	Gal4-VP16 FLuc 5.01µM, RORgamma inh 3.98µM, SW480 rereplic 2.31µM, MCF10A rereplic 5.8µM, IL-1B inflam inh -100.9
Cn1c(=O)c(C(=O)NNC(=O)c2ccccc2Cl)c(O)c2ccccc21	Gal4-VP16 FLuc inconclusive, RORgamma inh 11.2µM, SW480 rereplic inconclusive
O=[N+]([O-])c1ccc(CSc2ccc(S(=O)(=O)N3CCCCC3)cn2)cc1	IL-1B inflam inh -50.0 (no result: Gal4-VP16 FLuc, RORgamma inh)
